# Experimental data from the supplement of paper PMC6555819.
# How the values were obtained:
# Assay in all cases: PBM binding z-score (relative to random genomic background probes); higher = stronger binding; sequences stand for … in GC…GCGATTGACAGCGTAGAATGAAGG
# [1] = system: PPARg:RXRa DBDmut IVT, anti-RXR (DBD mutation: RXRa K156A/R161A, NR concentration 270 nM, RXRa partner concentration 90 nM)
# Procedure, shortened: (§1)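 Each nuclear receptor dimer, without ligand, was incubated for 1 h on custom Agilent 4×180K protein-binding microarrays. Binding was detected with antibodies against each partner (one per run), and scanned fluorescence was regression-normalized. The binding z-scores are referenced to random human genomic background probes.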
# [2] = system: PPARg:RXRa IVT, anti-PPARg (NR concentration 270 nM, RXRa partner concentration 90 nM)
# Procedure, shortened: as §1
# [3] = system: PPARg DBDmut:RXRa IVT, anti-PPARg (DBD mutation: PPARg1 K132A/R137A, NR concentration 270 nM, RXRa partner concentration 90 nM)
# Procedure, shortened: as §1
# [4] = system: PPARg DBDmut IVT, anti-PPARg (DBD mutation: PPARg1 K132A/R137A, NR concentration 270 nM)
# Procedure, shortened: as §1
# [5] = system: PPARg homodimer (NR concentration 180 nM)
# Procedure, shortened: as §1
# [6] = system: PXR:RXRa (NR concentration 270 nM, RXRa partner concentration 90 nM)
# Procedure, shortened: as §1
# [7] = system: PXR homodimer (NR concentration 270 nM)
# Procedure, shortened: as §1
# [8] = system: RARa:RXR (NR concentration 270 nM, RXRa partner concentration 90 nM)
# Procedure, shortened: as §1
# [9] = system: RARa homodimer (NR concentration 270 nM)
# Procedure, shortened: as §1
# [10] = system: RARb:RXRa (NR concentration 270 nM, RXRa partner concentration 90 nM)
# Procedure, shortened: as §1
# [11] = system: RARb homodimer (NR concentration 270 nM)
# Procedure, shortened: as §1
# [12] = system: RARg:RXRa (NR concentration 270 nM, RXRa partner concentration 90 nM)
# Procedure, shortened: as §1
# [13] = system: RARg homodimer (NR concentration 270 nM)
# Procedure, shortened: as §1
# [14] = system: RXRa DBDmut IVT, anti-RXR (DBD mutation: RXRa K156A/R161A, NR concentration 90 nM)
# Procedure, shortened: as §1
# [15] = system: RXRa homodimer (NR concentration 180 nM)
# Procedure, shortened: as §1
# [16] = system: THRa:RXRa (NR concentration 90 nM, RXRa partner concentration 90 nM)
# Procedure, shortened: as §1
# [17] = system: THRa homodimer (NR concentration 90 nM)
# Procedure, shortened: as §1
# [18] = system: VDR homodimer (NR concentration 270 nM)
# Procedure, shortened: as §1
Sequence,PBM binding z-score [1],PBM binding z-score [2],PBM binding z-score [3],PBM binding z-score [4],PBM binding z-score [5],PBM binding z-score [6],PBM binding z-score [7],PBM binding z-score [8],PBM binding z-score [9],PBM binding z-score [10],PBM binding z-score [11],PBM binding z-score [12],PBM binding z-score [13],PBM binding z-score [14],PBM binding z-score [15],PBM binding z-score [16],PBM binding z-score [17],PBM binding z-score [18]
CAAACTAGTTCAAGGTCAAAGTCGGTTTGTGCCA,2.12,3.26,0.529,-0.205,3.85,5.23,3.52,5.1,0.936,4.34,4.53,4.97,4.53,3.32,4.79,4.05,4.02,4.9
CCTACTGGGCCATTCAGAGGTAATTGATCATATG,3.91,3.26,-0.325,-0.711,-0.319,-0.537,-0.389,-0.179,-0.252,0.178,-0.0878,0.0655,0.162,-0.042,-0.244,0.3,-0.433,-0.114
CCAGACAGTTGAGAAGGTAACTCAGCCTCGATTA,0.0699,-0.312,0.611,-0.051,1.22,0.00076,0.294,0.392,1.27,0.189,0.381,0.25,0.293,0.456,0.203,0.25,0.485,0.252
CCTTAAGGGTCACTCCAGGTTATAGCATCGGAGT,3.17,4.07,0.0681,0.102,2.47,5.59,0.47,4.49,0.956,4.97,4.32,5.98,6.35,3.27,6.02,5.09,0.592,2.55
ACTATTAGTTGAGACGAGGGCAACCTATAGGTTG,-0.0527,0.486,1.43,1.25,0.36,1.39,0.585,1.09,0.942,0.936,1.39,0.509,0.764,0.356,0.544,2.63,0.429,0.902
CCCAGCAGGCCAGGGTCACTCAAGCATTTCGCTT,-0.567,0.512,-1.55,-1.26,0.406,2.46,-0.562,3.22,-0.754,2.62,2.82,3.02,2.79,0.022,3.26,2.81,1.3,1.55
ACAGACAGGTGAGTGTAGGTAACTCAGCTGGACG,0.831,1.24,-0.529,-0.0544,0.128,-0.121,0.0184,0.216,0.676,0.392,-0.178,0.259,0.401,-0.328,0.232,1.33,-0.572,-0.361
AGTCAAAGTTCACTAGTTAACGTAAGATTCAGCT,0.662,2.31,1.15,0.981,2.52,4.28,3.24,2.94,1.15,4.76,3.6,4.87,5.57,4.26,3.7,1.45,-0.514,4.04
AATACAGGGTCATCGTAGGCCGGAGTACGCACAG,2.7,4.02,1.63,1.58,2.22,4.4,0.419,4.74,0.979,4.17,3.49,5.55,5.08,3.69,6.23,4.13,1.46,3.63
ATCTCTAGGTAAAGTTCAATGAAAGATCGATAGA,2.42,3.05,1.44,1.47,1.79,3.02,2.63,1.92,2.05,3.19,2.76,2.7,2.91,1.75,2.27,1.57,0.271,2.82
CAAACTAGGTCAAAGGTCAAAGTCGAGCCAACCA,8.73,9.33,2.23,2.15,5.09,7.21,2.02,8.8,3.18,5.96,4.96,8.83,7.42,2.87,10.2,4.74,1.83,3.41
CCTTACGGGACACTGACAGGTTATAGCATTTGGA,0.975,0.149,0.162,-0.682,-0.0979,-0.2,0.162,-0.0303,0.647,0.42,0.492,0.652,0.903,0.645,0.341,0.178,0.0512,-0.0453
TCATATAGGTAAACAGGTGACAGTCCGTAAGTTA,4.87,4.6,1.49,1.05,0.856,0.915,0.237,0.971,0.875,0.779,0.765,0.72,0.419,1.37,1.12,0.614,0.354,0.168
GCTGCTAGGTCAGGTTGTTCAGCTAACGGGTACG,3.24,2.3,0.0355,-0.699,0.293,0.34,-0.306,0.883,-0.985,3.15,2.56,2.2,3.13,0.777,0.914,1.71,0.779,0.556
